Outcome and AC50 data for four molecules are collected here from PubChem BioAssay (EPA / NIEHS).

The nature of assay [1]: ATG_TCF_b_cat_CIS: Attagene CIS-FACTORIAL HepG2 Assay for human T-Cell-Factor with beta-catenin (TCF/b-cat) (AID 2282965; active means hit-call score of the fitted dose curve at least 0.9, where 1 is the maximum; inactive means score below 0.9). Conditions: HepG2 TCF/beta-catenin cis-reporter transcription, actives raise or lower the signal. The method, boiled down:
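Cells of the HepG2 line carry transiently transfected reporter units whose promoters respond to endogenous factors. Twenty-four hours post-dosing, reporter mRNA induction is measured by fluorescent RT-PCR and capillary electrophoresis, with DMSO as baseline.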

Assay [2] in a line: ATG_TAL_CIS: Attagene CIS-FACTORIAL HepG2 Assay for human TAL Basal Promoter (AID 2282966; active means hit-call score of the fitted dose curve at least 0.9, where 1 is the maximum; inactive means score below 0.9;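 further: background control endpoint measuring basal TAL promoter reporter mRNA not a specific factor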). Conditions: HepG2 Attagene cis-factorial TAL promoter reporter; actives raise or lower the signal. The method, boiled down: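 Basal-promoter background-control endpoint from a multiplexed HepG2 reporter panel. Cells were exposed 24 h, then reporter mRNA was read by RT-PCR/CE fluorescence and fitted in both directions relative to DMSO.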

A short description of assay [3]: ATG_TGFb_CIS: Attagene CIS-FACTORIAL HepG2 Assay for human Transforming Growth Factor (TGF) (AID 2282967; active means hit-call score of the fitted dose curve at least 0.9, where 1 is the maximum; inactive means score below 0.9). Conditions: HepG2 Attagene CIS TGFb reporter, mRNA transcription; actives raise or lower the signal. An outline of the steps:
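Transcript-level reporter readout: HepG2 transfectants, 24 h exposure, RNA to cDNA, reporter-specific PCR, fluorescent primer extension, capillary sizing against ROX standards. Gain- or loss-of-signal relative to DMSO.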

Assay [4] is described as follows: ATG_VDRE_CIS: Attagene CIS-FACTORIAL HepG2 Assay for human Vitamin D Receptor Element (VDRE) (AID 2282968; active means hit-call score of the fitted dose curve at least 0.9, where 1 is the maximum; inactive means score below 0.9). To be noted: HepG2 VDRE cis-reporter transcription, actives raise or lower the signal. An outline of the steps: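 Compounds were applied for 24 h to HepG2 cells transfected with promoter-regulated reporter units. Total RNA was reverse-transcribed, and reporter amplicons were fluorescently labelled and sized by capillary electrophoresis.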

Assay [5] deals with Nuclear receptor subfamily 1 group I member 3 (Homo sapiens) (UniProt Q14994). The assay is described as follows: ATG_CAR_TRANS: Attagene TRANS-FACTORIAL HepG2 Assay for human Constitutive Androstane Receptor (CAR) (AID 2282969).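 Further: activators raise reporter mRNA above DMSO so AC50 marks induction.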 To be noted: HepG2 Attagene TRANS-FACTORIAL CAR reporter. The method, boiled down:
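Transiently transfected HepG2, multiplex TRANS reporters (CAR-Gal4 chimera driving GAL4-UAS reporter). 24 h dosing. Readout: reporter transcript by RT-PCR + capillary electrophoresis, fluorescence intensity; positive direction vs DMSO.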

For assay [6], the target named is Estrogen receptor (Homo sapiens) (UniProt P03372). In words: ATG_ERa_TRANS: Attagene TRANS-FACTORIAL HepG2 Assay for human Estrogen Receptor alpha (ERa) (AID 2282970). Conditions: HepG2 Attagene TRANS ERa GAL4 reporter, mRNA. An outline of the steps: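 Gal4-fusion ERa transactivation, measured as reporter transcript level in transiently transfected HepG2 cells. Exposure 24 h; RT-PCR plus capillary electrophoresis with fluorescence detection.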

Assay [7] deals with Steroid hormone receptor ERR1 (Homo sapiens) (UniProt P11474). In words: ATG_ERRa_TRANS: Attagene TRANS-FACTORIAL HepG2 Assay for human Estrogen-Related Receptor alpha (ERRa) (AID 2282971). Conditions: HepG2 Attagene TRANS reporter, ERRa transactivation. The method, boiled down:
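HepG2 cells transiently transfected with GAL4-UAS reporter units and chimeric NR-Gal4 constructs; after 24 hour compound incubation, reporter mRNA quantified by RT-PCR, fluorescent labelling and capillary electrophoresis, gain of signal versus DMSO.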

Assay [8] deals with X-box-binding protein 1 (Homo sapiens) (UniProt P17861). The assay is described as follows: ATG_Xbp1_CIS: Attagene CIS-FACTORIAL HepG2 Assay for human X-box Binding Protein 1 (XBP1) (AID 2282972; active means hit-call score of the fitted dose curve at least 0.9, where 1 is the maximum; inactive means score below 0.9). To be noted: HepG2 XBP1 cis-element reporter, Attagene multiplex; actives raise or lower the signal. An outline of the steps: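 Changes in reporter transcript abundance, read by RT-PCR and capillary electrophoresis, reflect endogenous transcription factor activity. Transfected HepG2 cells received compound for 24 hours; DMSO defined baseline for bidirectional analysis.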

For assay [9], the target named is Estrogen-related receptor gamma (Homo sapiens) (UniProt P62508). In words: ATG_ERRg_TRANS: Attagene TRANS-FACTORIAL HepG2 Assay for human Estrogen-Related Receptor gamma (ERRg) (AID 2282977).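 Further: hits increase reporter signal over DMSO so potencies reflect activators.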 Conditions: HepG2 Attagene TRANS reporter, ERRg transactivation. An outline of the steps:
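Exogenous NR-Gal4 chimera activity measured as reporter transcript induction after 24 h in transiently transfected HepG2 cells. RNA reverse-transcribed, PCR-amplified, 6-FAM-labelled and resolved by capillary electrophoresis; increase over DMSO baseline.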

Assay [10] deals with Glucocorticoid receptor (Homo sapiens) (UniProt P04150). The assay is described as follows: ATG_GR_TRANS: Attagene TRANS-FACTORIAL HepG2 Assay for human Glucocorticoid Receptor (GR) (AID 2282978).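 Further: activators score as hits since higher reporter transcript over DMSO is fitted.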 Conditions: HepG2 Attagene TRANS GR reporter, mRNA transcription. An outline of the steps:
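In this trans-factorial format, exogenous NR-GAL4 chimeric proteins in transfected HepG2 cells regulate GAL4-UAS reporter transcription. After 24 h treatment, reporter mRNA induction relative to DMSO is read by RT-PCR and capillary electrophoresis.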

For assay [11], the target named is Bile acid receptor (Homo sapiens) (UniProt Q96RI1). In words: ATG_FXR_TRANS: Attagene TRANS-FACTORIAL HepG2 Assay for Farnesoid X Receptor (FXR) (AID 2282979).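 Further: hits raise reporter mRNA above DMSO so AC50 marks FXR activation.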 To be noted: HepG2 Attagene TRANS FXR-GAL4 reporter transcription. The method, boiled down: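 HepG2 cells were transiently transfected with GAL4-UAS reporters driven by chimeric NR-Gal4 proteins and dosed for 24 h. Reporter mRNA was quantified by RT-PCR, fluorescent labelling, HpaI digestion and capillary electrophoresis, with gain of signal scored versus DMSO.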

For assay [12], the target named is Oxysterols receptor LXR-alpha (Homo sapiens) (UniProt Q13133). In words: ATG_LXRa_TRANS: Attagene TRANS-FACTORIAL HepG2 Assay for human Liver X Receptor alpha (LXRa) (AID 2282980). To be noted: HepG2 Attagene TRANS reporter, LXRa transactivation. The method, boiled down:
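HepG2 cells transiently transfected with GAL4-UAS reporter units for chimeric NR-Gal4 proteins, exposed to chemicals for 24 h. Reporter mRNA quantified by RT-PCR and capillary electrophoresis; gain of signal fitted relative to DMSO.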

The target of assay [13] is Oxysterols receptor LXR-beta (Homo sapiens) (UniProt P55055). The assay is described as follows: ATG_LXRb_TRANS: Attagene TRANS-FACTORIAL HepG2 Assay for human Liver X Receptor beta (LXRb) (AID 2282981). Conditions: HepG2 Attagene TRANS GAL4-LXRb reporter, mRNA. The method, boiled down:
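Multiplexed reporter assay, HepG2, 24 h dosing. Fluorescence of labelled RT-PCR products after capillary electrophoresis gives transcript level; positive fitting direction relative to DMSO.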

Assay [14] addresses Hepatocyte nuclear factor 4-alpha (Homo sapiens) (UniProt P41235). The assay is described as follows: ATG_HNF4a_TRANS: Attagene TRANS-FACTORIAL HepG2 Assay for human Hepatocyte Nuclear Factor 4 alpha (HNF4a) (AID 2282982). To be noted: HepG2 HNF4a transactivation reporter, mRNA readout. An outline of the steps: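 Endpoint reflects transcriptional activation of a GAL4-UAS reporter by an HNF4a-GAL4 chimera in transfected HepG2 cells, 24 h post-dosing. Fluorescence from RT-PCR products separated by capillary electrophoresis; DMSO baseline.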

The target of assay [15] is Nuclear receptor subfamily 4 group A member 2 (Homo sapiens) (UniProt P43354). In words: ATG_NURR1_TRANS: Attagene TRANS-FACTORIAL HepG2 Assay for human Nuclear Receptor Related Protein 1 (NURR1) (AID 2282985). Conditions: HepG2 Attagene TRANS reporter, mRNA readout. An outline of the steps: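 Endpoint: reporter mRNA increase relative to DMSO. HepG2 cells transfected with reporter units, treated 24 h; RNA processed by RT-PCR, labelling, HpaI digestion and capillary electrophoresis.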

Assay [16] is described as follows: ATG_M_19_TRANS: Attagene TRANS-FACTORIAL HepG2 Assay for M19 Transcription Factor (Internal Marker) (AID 2282974). Conditions: HepG2 Attagene TRANS-FACTORIAL M19 internal marker reporter. An outline of the steps: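 Cells: human HepG2, transiently transfected with multiplexed reporter transcription units. Exposure: 24 h. Detection: RT-PCR of reporter mRNA with capillary electrophoresis. Analysis: gain-of-signal vs DMSO.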

A short description of assay [17]: ATG_GAL4_TRANS: Attagene TRANS-FACTORIAL HepG2 Assay for GAL4 (Internal Marker) (AID 2282976). Conditions: HepG2 Attagene TRANS GAL4 internal marker reporter. The method, boiled down: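 Background-control readout: GAL4-UAS reporter transcript in transiently transfected HepG2 cells after 24 h compound exposure. Measured by RT-PCR, 6-FAM primer extension, HpaI digest and capillary electrophoresis; gain-of-signal fit versus DMSO.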

Assay [18] is described as follows: ATG_M_06_TRANS: Attagene TRANS-FACTORIAL HepG2 Assay for M06 Transcription Factor (Internal Marker) (AID 2282983). Conditions: HepG2 Attagene TRANS M06 internal marker reporter. The method, boiled down:
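mRNA levels of a reporter transcript, quantified as FAM fluorescence on capillary electrophoresis, served as readout. HepG2 cells expressing exogenous GAL4-chimera reporter constructs were exposed for 24 h. Gain of signal over DMSO was evaluated.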

The target in assay [19] is Transcriptional activator Myb (Homo sapiens) (UniProt P10242). The assay is described as follows: ATG_Myb_CIS: Attagene CIS-FACTORIAL HepG2 Assay for human Myeloblastosis (Myb) Proto-Oncogene Transcription Factor (AID 2282986; active means hit-call score of the fitted dose curve at least 0.9, where 1 is the maximum; inactive means score below 0.9). To be noted: HepG2 Attagene CIS-FACTORIAL Myb reporter transcription; actives raise or lower the signal. An outline of the steps: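 Steps: transfect HepG2 with cis-regulated reporter units; dose with chemical for 24 h; isolate RNA, reverse-transcribe, PCR-amplify and FAM-label reporter sequences; digest with HpaI; resolve by capillary electrophoresis. Activity fitted in both directions relative to DMSO.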

A short description of assay [20]: ATG_M_32_TRANS: Attagene TRANS-FACTORIAL HepG2 Assay for M32 Transcription Factor (Internal Marker) (AID 2282984). To be noted: HepG2 Attagene TRANS M32 internal marker reporter. An outline of the steps: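 Internal-marker readout from a multiplexed transcription reporter panel. HepG2 cells were transfected with GAL4-UAS reporter units, treated 24 hours, and reporter transcript levels determined by fluorescence after RT-PCR and capillary separation.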

Results filed as inconclusive are left out. Activity calls are given as the source filed them. How the source made its calls, unless noted: active means hit-call score of the fitted dose curve at least 0.9, where 1 is the maximum; inconclusive means response in the unintended direction; inactive means score below 0.9.

Chain of X-box-binding protein 1 (Homo sapiens) (P17861 whole entry, looked up): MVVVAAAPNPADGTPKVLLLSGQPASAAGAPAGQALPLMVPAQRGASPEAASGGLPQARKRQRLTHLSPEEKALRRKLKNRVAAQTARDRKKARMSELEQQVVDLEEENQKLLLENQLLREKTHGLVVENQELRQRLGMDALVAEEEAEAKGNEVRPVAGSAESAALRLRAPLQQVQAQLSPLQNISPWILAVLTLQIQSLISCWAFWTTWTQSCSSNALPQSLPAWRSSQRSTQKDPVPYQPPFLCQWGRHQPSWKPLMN
Chain of Estrogen receptor (Homo sapiens) (P03372 whole entry, looked up, the tested form may be a part): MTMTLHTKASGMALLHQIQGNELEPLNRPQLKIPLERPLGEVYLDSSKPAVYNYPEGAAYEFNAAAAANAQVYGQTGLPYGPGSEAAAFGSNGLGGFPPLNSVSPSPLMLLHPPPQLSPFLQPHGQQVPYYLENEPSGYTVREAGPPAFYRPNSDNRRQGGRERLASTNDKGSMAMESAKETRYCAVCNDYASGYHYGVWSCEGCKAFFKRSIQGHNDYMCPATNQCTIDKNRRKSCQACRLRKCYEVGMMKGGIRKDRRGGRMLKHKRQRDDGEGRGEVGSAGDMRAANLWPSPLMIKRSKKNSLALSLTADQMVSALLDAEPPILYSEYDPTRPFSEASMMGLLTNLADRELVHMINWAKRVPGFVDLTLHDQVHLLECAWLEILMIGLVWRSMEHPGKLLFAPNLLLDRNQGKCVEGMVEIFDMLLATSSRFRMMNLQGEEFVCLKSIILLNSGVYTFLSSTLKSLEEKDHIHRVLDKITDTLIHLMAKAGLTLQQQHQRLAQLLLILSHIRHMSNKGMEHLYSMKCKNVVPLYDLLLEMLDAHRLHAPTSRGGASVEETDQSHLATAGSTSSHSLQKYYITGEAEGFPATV
Chain of Nuclear receptor subfamily 1 group I member 3 (Homo sapiens) (Q14994 whole entry, looked up, the tested form may be a part): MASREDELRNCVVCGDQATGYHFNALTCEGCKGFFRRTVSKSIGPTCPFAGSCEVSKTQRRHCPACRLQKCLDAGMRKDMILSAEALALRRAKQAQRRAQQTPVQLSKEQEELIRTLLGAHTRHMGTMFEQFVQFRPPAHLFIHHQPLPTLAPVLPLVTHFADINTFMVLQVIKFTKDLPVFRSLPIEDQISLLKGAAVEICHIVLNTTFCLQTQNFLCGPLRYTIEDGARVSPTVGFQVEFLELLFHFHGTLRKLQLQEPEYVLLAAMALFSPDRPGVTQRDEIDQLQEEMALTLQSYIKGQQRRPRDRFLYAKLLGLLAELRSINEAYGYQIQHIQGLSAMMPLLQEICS
Chain of Hepatocyte nuclear factor 4-alpha (Homo sapiens) (P41235 whole entry, looked up, the tested form may be a part): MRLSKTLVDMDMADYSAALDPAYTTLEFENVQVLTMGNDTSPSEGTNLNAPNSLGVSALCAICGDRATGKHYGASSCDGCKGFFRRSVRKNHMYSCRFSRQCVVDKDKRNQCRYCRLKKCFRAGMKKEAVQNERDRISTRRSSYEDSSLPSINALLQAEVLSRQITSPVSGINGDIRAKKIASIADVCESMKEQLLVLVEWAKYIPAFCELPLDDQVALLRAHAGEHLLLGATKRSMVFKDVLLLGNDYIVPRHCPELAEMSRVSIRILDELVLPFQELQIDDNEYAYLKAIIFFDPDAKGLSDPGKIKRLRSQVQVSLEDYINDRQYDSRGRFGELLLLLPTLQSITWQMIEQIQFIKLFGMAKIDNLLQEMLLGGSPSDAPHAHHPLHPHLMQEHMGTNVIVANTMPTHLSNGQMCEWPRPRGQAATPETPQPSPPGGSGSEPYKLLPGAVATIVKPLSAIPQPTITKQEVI
Chain of Oxysterols receptor LXR-alpha (Homo sapiens) (Q13133 whole entry, looked up, the tested form may be a part): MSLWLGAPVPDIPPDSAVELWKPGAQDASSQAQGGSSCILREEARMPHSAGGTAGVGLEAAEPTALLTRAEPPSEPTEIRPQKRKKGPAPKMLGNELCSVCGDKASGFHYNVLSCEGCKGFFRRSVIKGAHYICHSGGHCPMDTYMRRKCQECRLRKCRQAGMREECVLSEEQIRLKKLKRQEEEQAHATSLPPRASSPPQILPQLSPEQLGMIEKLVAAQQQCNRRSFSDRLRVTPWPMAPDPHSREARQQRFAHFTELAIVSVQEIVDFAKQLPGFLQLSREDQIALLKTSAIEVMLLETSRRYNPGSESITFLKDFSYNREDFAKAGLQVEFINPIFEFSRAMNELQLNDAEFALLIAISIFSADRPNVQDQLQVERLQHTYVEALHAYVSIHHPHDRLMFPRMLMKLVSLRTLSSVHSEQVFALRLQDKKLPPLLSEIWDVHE
Chain of Steroid hormone receptor ERR1 (Homo sapiens) (P11474 whole entry, looked up, the tested form may be a part): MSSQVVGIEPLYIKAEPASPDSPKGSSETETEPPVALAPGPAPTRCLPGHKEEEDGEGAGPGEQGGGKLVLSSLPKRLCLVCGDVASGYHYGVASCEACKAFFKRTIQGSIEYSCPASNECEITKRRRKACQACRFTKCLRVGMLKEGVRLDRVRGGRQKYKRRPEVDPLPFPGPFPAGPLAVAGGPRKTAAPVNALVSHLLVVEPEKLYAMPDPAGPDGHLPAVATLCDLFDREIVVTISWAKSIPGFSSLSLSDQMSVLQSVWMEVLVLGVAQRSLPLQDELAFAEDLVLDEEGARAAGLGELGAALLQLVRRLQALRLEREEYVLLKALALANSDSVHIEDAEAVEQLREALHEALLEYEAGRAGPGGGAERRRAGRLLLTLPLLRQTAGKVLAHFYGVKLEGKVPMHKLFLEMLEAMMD
Chain of Glucocorticoid receptor (Homo sapiens) (P04150 whole entry, looked up, the tested form may be a part): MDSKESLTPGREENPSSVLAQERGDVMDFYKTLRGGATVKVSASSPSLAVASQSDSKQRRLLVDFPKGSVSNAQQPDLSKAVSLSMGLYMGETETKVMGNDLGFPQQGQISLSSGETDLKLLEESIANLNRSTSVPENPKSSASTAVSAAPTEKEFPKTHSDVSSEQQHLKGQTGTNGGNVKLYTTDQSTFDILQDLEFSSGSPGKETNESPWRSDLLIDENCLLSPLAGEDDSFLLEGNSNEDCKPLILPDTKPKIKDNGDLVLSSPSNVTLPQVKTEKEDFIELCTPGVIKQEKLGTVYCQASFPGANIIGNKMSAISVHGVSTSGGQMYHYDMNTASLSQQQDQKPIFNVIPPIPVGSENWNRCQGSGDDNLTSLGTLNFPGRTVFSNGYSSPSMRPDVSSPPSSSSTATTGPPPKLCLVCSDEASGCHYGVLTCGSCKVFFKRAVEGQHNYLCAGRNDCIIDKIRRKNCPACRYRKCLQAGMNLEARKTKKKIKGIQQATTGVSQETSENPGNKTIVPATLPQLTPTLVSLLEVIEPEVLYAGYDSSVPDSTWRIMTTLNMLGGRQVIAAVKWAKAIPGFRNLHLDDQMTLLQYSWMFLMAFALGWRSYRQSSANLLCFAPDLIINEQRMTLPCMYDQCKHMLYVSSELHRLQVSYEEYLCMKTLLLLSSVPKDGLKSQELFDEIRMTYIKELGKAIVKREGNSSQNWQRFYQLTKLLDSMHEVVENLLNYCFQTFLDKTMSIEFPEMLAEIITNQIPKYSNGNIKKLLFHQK
Chain of Transcriptional activator Myb (Homo sapiens) (P10242 whole entry, looked up): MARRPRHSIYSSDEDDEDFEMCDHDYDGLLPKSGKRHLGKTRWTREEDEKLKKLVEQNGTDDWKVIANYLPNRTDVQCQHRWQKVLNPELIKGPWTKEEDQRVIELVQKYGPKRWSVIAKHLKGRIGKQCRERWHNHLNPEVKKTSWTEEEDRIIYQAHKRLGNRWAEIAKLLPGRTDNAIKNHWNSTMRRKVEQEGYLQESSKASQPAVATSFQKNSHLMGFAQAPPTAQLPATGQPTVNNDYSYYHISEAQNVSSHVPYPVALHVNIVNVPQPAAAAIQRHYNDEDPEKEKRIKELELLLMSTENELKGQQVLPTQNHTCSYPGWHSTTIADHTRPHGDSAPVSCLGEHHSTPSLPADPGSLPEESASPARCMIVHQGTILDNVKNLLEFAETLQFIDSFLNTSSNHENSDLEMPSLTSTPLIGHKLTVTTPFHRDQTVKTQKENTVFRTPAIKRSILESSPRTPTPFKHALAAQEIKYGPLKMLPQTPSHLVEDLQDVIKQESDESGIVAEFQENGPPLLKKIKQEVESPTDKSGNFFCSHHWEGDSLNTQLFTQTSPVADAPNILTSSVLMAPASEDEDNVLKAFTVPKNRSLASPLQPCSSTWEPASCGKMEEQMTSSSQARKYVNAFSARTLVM
Chain of Nuclear receptor subfamily 4 group A member 2 (Homo sapiens) (P43354 whole entry, looked up): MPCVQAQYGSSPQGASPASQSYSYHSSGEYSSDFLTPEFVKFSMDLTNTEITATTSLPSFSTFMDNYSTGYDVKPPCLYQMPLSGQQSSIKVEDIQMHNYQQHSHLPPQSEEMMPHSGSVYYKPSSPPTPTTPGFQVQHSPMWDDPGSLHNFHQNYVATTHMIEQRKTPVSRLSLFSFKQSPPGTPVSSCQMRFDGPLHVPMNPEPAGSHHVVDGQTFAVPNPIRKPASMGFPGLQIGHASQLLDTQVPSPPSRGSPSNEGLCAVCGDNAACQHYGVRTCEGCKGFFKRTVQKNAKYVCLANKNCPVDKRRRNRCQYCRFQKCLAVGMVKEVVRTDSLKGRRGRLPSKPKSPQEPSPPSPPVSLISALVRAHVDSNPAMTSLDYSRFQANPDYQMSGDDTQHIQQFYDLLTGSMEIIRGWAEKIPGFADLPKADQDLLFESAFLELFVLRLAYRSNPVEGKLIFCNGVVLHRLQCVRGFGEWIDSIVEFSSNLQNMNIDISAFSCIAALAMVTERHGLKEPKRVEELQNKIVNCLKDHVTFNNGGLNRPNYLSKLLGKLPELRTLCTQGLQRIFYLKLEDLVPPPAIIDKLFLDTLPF

Turning to `CCCCCCCCCCCCCCCC[N+](C)(C)Cc1ccccc1`, the result in [1], in assay [2], in assay [3], in assay [4], in assay [5] and in [6] was inactive. In addition, the call in assay [7], in [8], in [10], in assay [11], in assay [12] and in assay [13] was inactive. Moreover, the molecule was classed as inactive in assay [15]. Also, the AC50 in assay [9] was 45.2 µM (active); in [14], 24.8 µM (active).
Turning to `O=C(OCCOCCOCCOC(=O)c1ccccc1)c1ccccc1`, the outcome in [1], in [2], in assay [3], in assay [4], in assay [5] and in assay [8] was inactive. The molecule was classed as inactive in [16], in [17], in assay [12], in assay [14], in [18] and in assay [19]. Besides, the AC50 in assay [6] is 2 µM (active).
For `CC(C)=CCCC(C)CCOC(=O)C(C)C` (stereo unspecified), the result in assay [1], in assay [2], in assay [3], in assay [4], in [5] and in [6] was inactive. In addition, the molecule was called inactive in [8], in assay [16], in [17], in [10], in assay [11] and in assay [12]. The call in assay [14], in [18], in [15] and in [19] was inactive.
Take `Cc1cccc(N(C)C)c1`: the outcome in assay [1], in [2], in [3], in assay [4], in assay [5] and in assay [6] was inactive. Also, the molecule was called inactive in [7], in assay [8], in assay [17], in [14], in [18] and in [20].
